Screening results from PubChem.
CHT inh – inhibitors of human choline transporter CHT; High affinity choline transporter 1 (Homo sapiens), Q9GZV3; CHT-expressing cells, membrane potential dye, choline response; hits give low values; B-score at 10 µM; 310,000 tested, 0.86% active; AID 488975, 2010;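 active = B-score over 3 SD under the library average, and starting fluorescence ratio not unusually high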;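 also: choline stimulus applied at its EC90 after an EC20 pre-addition; B-score computed on integrated fluorescence ratio after choline addition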
Target sequence (Q9GZV3 whole entry, looked up): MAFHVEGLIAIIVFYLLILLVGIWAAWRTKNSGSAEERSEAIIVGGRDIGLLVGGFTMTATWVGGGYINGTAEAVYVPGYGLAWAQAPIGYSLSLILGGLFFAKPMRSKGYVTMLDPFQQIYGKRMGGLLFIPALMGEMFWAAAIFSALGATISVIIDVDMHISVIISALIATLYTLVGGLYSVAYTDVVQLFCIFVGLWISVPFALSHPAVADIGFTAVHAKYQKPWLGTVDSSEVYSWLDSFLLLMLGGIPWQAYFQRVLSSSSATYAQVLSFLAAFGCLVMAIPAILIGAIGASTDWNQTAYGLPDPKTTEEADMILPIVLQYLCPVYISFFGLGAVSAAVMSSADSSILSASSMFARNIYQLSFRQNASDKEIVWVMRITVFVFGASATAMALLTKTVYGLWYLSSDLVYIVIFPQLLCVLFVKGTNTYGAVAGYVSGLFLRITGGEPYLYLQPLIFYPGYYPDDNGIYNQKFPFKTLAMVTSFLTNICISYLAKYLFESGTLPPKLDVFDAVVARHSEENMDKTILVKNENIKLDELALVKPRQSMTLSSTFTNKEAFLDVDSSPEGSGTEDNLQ
HIF activator – HIF pathway transcriptional activators, primary screen, cell-based, U2OS HRE-luciferase, luminescence | U2OS HRE-luciferase reporter; normalized: DMSO 0%, desferrioxamine 100% | activation, % at 7.5 µM (by protocol) | 300,000 tested, 0.32% active | AID 1910, 2009;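 active = mean activation of at least 10% of the iron chelator positive control signal, with at least half of replicates also reaching 10%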
AI-2 QS mod – Vibrio harveyi AI-2 quorum sensing modulators, primary screen, JMH597 strain, luminescence/OD600 ratio. activity change, % at 7.5 µM. 300,000 tested, 0.4% active. Vibrio harveyi JMH597 AI-2 luminescence/OD600 ratio, 9 h; hits give low values; strain lacks LuxN and CqsS sensors; 0 = neutral-control median; in the data active = activity change below about -75%, passing the limit was not always enough;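 also: luminescence divided by OD600 gain over 9 h not by final OD600 alone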
Platelet DG rel – inhibitors of platelet dense granule secretion, primary screen, cell-based, MLPCN, human platelets. human platelet-rich plasma, SFLLRN dense granule ATP release, luminescence. AID 1663, 2009. inhibition, %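 (compounds screened at 7.5 µM in platelet-rich plasma)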. 300,000 tested, 0.22% active;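 active = mean replicate score, as percent of positive control, at or above 50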
VLA-4 inh – inhibition in human VLA-4 binding assay, primary screen, VLA-4 allosteric modulator project, MLPCN library, flow cytometry, VLA-4 expressing cells. Integrin alpha-4 (Homo sapiens), P13612. ligand binding flow cytometry. inhibition, % (about 7 µM as worked out from the volumes in the protocol). 330,000 tested, 0.2% active. AID 2557, 2010; in the data active = inhibition above about 50%
CHT PAM – CHT positive allosteric modulators, primary screen, cell-based, membrane potential dye, choline EC20 | High affinity choline transporter 1 (Homo sapiens), Q9GZV3 | CHT-expressing cells; hits give high values; LV-AA mutant CHT in HEK293 cells | B-score at 10 µM | 310,000 tested, 0.49% active;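 active = initial fluorescence not abnormally high and integrated response B-score, plate-corrected, over 3 SD above library mean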
CHT act confirm – CHT activators, confirmation, cell-based, membrane potential dye, duplicate; shares compounds with CHT PAM; CHT-expressing cells, membrane potential dye fluorescence (FDSS); % of choline EC20–EC90 response window; HEK293 expressing CHT LV-AA mutant; choline added at its EC20; activation, % at 10 µM; 2,500 tested, 91% active;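 active = primary screen active, with duplicate mean activation above negative control mean plus 3 SD, cut at about 11% in these data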
HEK293 MP dye – membrane potential response in parental HEK293 cells, counter-screen for CHT activator project, cell-based, membrane potential dye; AID 623908, 2012; ratio readout change at 10 µM, hits read low; shares compounds with CHT PAM; 2,500 tested, 62% active; membrane potential dye fluorescence (FDSS); measured after EC20 choline addition;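 active = duplicate-averaged ratio beyond 3 SD from buffer wells, up or down, though filed actives are nearly all decreases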
Starred values were filed as active, the others as inactive; i = inactive; x = no result shown. An excerpt weighted towards active compounds, which were near 2.2% of everything screened.

SMILES	CHT inh	HIF activator	AI-2 QS mod	Platelet DG rel	VLA-4 inh	CHT PAM	CHT act confirm	HEK293 MP dye
C[n+]1c(-c2ccccc2)c2cc(N)ccc2c2ccc(N)cc21	i	1	61	-1	-213	9.2*	38*	-77*
CCSC1=NN1c1cc(C)nc(N)n1	i	0	16	-13	5	i	x	x
CCOC(=O)c1c(N)n(CCN2CCCCC2)c2nc3ccccc3nc12	i	0	12	0	10	i	29*	-42*
CCOc1cc(-c2nc3c(C)cccn3c2NCC2CCCO2)ccc1O (stereo unspecified)	i	0	-5	-5	4	6.4*	56*	-34*
O=[N+]([O-])c1ccc(N2CCCNCC2)c2ncccc12	i	0	7	6	2	9.3*	48*	-89*
CNC(=S)N(C)CCc1cc2c(c(OC)c1/C=C1/C(=O)NC(=O)N(C)C1=O)OCO2	i	0	23	4	-8	6.6*	37*	-54*
O=[N+]([O-])c1ccc(N2CCCC2)cc1N/N=C1\CN2CCC1CC2	i	0	11	-2	-5	6.5*	55*	-73*
CN(C)C(=O)Oc1cccc(OCc2n(C)c3ccccc3[n+]2C)c1	i	0	27	5	-3	7*	55*	-42*
c1ccc(-c2cc(-c3ccccc3)[n+](-c3ccccc3)c(-c3ccccc3)c2)cc1	i	1	25	9	1	i	x	x
COc1cc2c(cc1OC)-c1c(OC)c(OC)cc3c1[C@H](C2)[N+](C)(C)CC3	i	-2	12	-2	11	i	x	x
O=c1[nH]c(=S)n(CCC2=CCCCC2)c(O)c1/C=N/N1CCOCC1	i	0	26	-5	8	i	x	x
Cc1nn(-c2ccccc2)c2c1C(c1ccc3c(c1)OCO3)SCC(=O)N2 (stereo unspecified)	i	0	13	-6	26	i	x	x
Cc1cc(-c2ccccc2)cc(C)[n+]1Cc1ccccc1	i	0	0	1	8	7.4*	12*	-29*
COc1cc2c3c(c1OC)-c1cc(O)ccc1CC3NCC2 (stereo unspecified)	i	0	16	8	7	i	48*	-42*
CN1CCN(c2ncnc3c2cnn3C)CC1	i	0	13	4	12	i	52*	-59*
CC(=NCCCn1ccnc1)c1c(O)n(C)c(=O)n(C)c1=O	i	0	-31	-6	5	i	48*	-34*
Cc1cc(/C=C2\C(=O)NC(=O)N(C)C2=O)c(C)n1-c1ccc2c(c1)OCO2	i	-1	15	1	-8	i	x	x
c1ccc(-c2[nH]c(-c3ccccc3)[n+](CC3CO3)c2-c2ccccc2)cc1 (stereo unspecified)	i	1	12	-21	5	i	25*	i
O=C(COc1ccccc1)N1CCN(Cc2c[nH]c3ccccc23)CC1	i	0	5	-2	14	i	x	x
O=C1Nc2ccccc2/C1=C/c1cnc[nH]1	i	0	16	-6	11	i	45*	-30*
CCN(CC)CCN1Cc2ccccc2C1=N	i	0	4	-9	-1	11*	75*	-73*
CN1CCCN(C(=O)COc2cccc(C(F)(F)F)c2)CC1	i	0	22	-8	8	i	x	x
COc1ccc(C)cc1NC(=O)c1c(C)nn(Cc2ccccc2)c1Cl	i	0	31	2	0	i	x	x
COCCN1Cc2cc(=O)n3c([nH]c4ccccc43)c2C1=N	i	-2	17	-2	14	i	53*	-42*
O=C1NC(=O)N(C2CCCCC2)C(=O)C1C1c2ccccc2C(=O)N1Cc1ccccc1 (stereo unspecified)	i	0	19	-1	16	i	x	x
SMILES	CHT inh	HIF activator	AI-2 QS mod	Platelet DG rel	VLA-4 inh	CHT PAM	CHT act confirm	HEK293 MP dye
Cc1cccc(N2C(=O)NC(=O)/C(=C\c3ccc4c(c3)CCCN4Cc3ccccc3)C2=O)c1	i	0	22	-10	-48	i	x	x
CC1(C)CC[C@]2(C)CC[C@]3(C)C4C[C@@H]5OO[C@@]6(O5)C(CCCC6(C)C)[C@]4(C)CC[C@@]3(C)C2C1 (stereo partly specified)	i	x	x	x	7	i	x	x
Cc1[nH]c2ccccc2c1C(=O)C(=O)N1CCC2(CC1)OCCO2	i	0	0	12	-1	i	x	x
O=[N+]([O-])c1ccc(N2CCCCC2)c2ncccc12	i	0	31	-1	-9	i	x	x
CCCCn1c(O)c(C(C)=Nc2ccc3c(c2)CCC3)c(=O)[nH]c1=O	i	0	28	-1	-5	i	x	x
CCNC(=S)N(C)CCc1cc2c(c(OC)c1C=C1C(=O)N(C)C(=O)N(C)C1=O)OCO2	i	-1	19	7	7	i	x	x
OC(c1ccncc1)(c1ccc(F)cc1)c1ccc(F)cc1	i	0	21	2	27	i	x	x
COC(=O)C1=C(c2ccc(F)cc2OCc2ccccc2)C[C@@H]2CC[C@H]1N2C(=O)NCC1CC1	x	x	x	x	-2	x	x	x
Cc1ccc(C(=O)n2cc(CCN3CCS(=O)(=O)CC3)c3ccccc32)cc1	i	0	-3	-11	1	i	x	x
NC(=O)CN1C2CCC1CC(NC(=O)C1CC1)C2 (stereo unspecified)	i	-1	2	2	-4	i	x	x
Cc1cc(C)n2nc(C)[n+](C)c2n1	i	0	1	-3	13	8*	60*	-34*
COc1cc(C[C@@H](C)N)c(OC)cc1I	i	1	1	5	-24	i	x	x
O=C(c1ccco1)c1cn(Cc2ccccc2)c2ccccc12	i	0	19	2	9	7.4*	23*	i
